Experimental data reported in PubChem BioAssay (NCATS).
Records with an inconclusive call do not appear. A number with no mark means an inactive call. Active and inactive are the calls of the source. Calls follow the shape of the dose curve; as a rule, active = well fitted inhibition curve with a large enough effect; inconclusive = small, poorly fitted or top-dose-only effect; inactive = flat fitted curve, though single readings scatter.

Test system: JCK
Test: qHTS profiling for inhibitors of Plasmodium falciparum proliferation (AID 504749); also: nearly all actives have a fitted effect of over 60% in size;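 as to activity, negative = inhibition: 0% = DMSO vehicle and full inhibition = artemisinin control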
Settings: P. falciparum in erythrocytes, SYBR Green DNA, 72 h; series mostly up to 28.7 µM; activity, negative = inhibition: at the top concentration
In short: (§1)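 Parasite proliferation within erythrocytes, 72 h exposure. Endpoint: SYBR Green I fluorescence after overnight lysis at room temperature. Controls: 0.29 uM artemisinin, DMSO.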
Potency is read from the fitted curve at half-maximal effect.

Compound	activity, negative = inhibition	Potency
NCCS(=O)(=O)O	9.7%	–
CC(C)Cc1ccc(C(C)C(=O)O)cc1 (configuration not stated)	3.98%	–
CN(C)CCCN1c2ccccc2CCc2ccc(Cl)cc21	-29.9%	–
CC(C)NCC(O)c1ccc(O)c(O)c1 (configuration not stated)	9.73%	–
NC(=O)OCC(COC(N)=O)c1ccccc1	7.9%	–
N[C@@H](Cc1c[nH]c2ccc(O)cc12)C(=O)O	-10.5%	–
Cc1cnc(C(=O)NCCc2ccc(S(=O)(=O)NC(=O)NC3CCCCC3)cc2)cn1	10.8%	–
CCOC(=O)C(C)(C)Oc1ccc(Cl)cc1	9.32%	–
CS(=O)(=O)Nc1ccc([N+](=O)[O-])cc1Oc1ccccc1	-2.19% [at 12.8 µM]	–
CC(C)(C)C(=O)Oc1ccc(S(=O)(=O)Nc2ccccc2C(=O)NCC(=O)O)cc1	3.2%	–
C[C@](N)(Cc1ccc(O)c(O)c1)C(=O)O	-17.8%	–
Clc1ccc2nsnc2c1NC1=NCCN1	2.22%	–
Cn1cnc2c1c(=O)[nH]c(=O)n2C	9.08%	–
CC(C)C(=O)Nc1ccc([N+](=O)[O-])c(C(F)(F)F)c1	-1.02%	–
COc1ccccc1OCC(O)CN1CCN(CC(=O)Nc2c(C)cccc2C)CC1 (configuration not stated)	4.3%	–
COc1ccc2[nH]cc(CCNC(C)=O)c2c1	-1.32%	–
Cn1c(=O)c2c(ncn2C)n(C)c1=O	15%	–
COC(=O)Nc1nc2ccc(C(=O)c3cccs3)cc2[nH]1	5.62%	–
Clc1ccccc1C(c1ccccc1)(c1ccccc1)n1ccnc1	–	708 nM (active)
Nc1nc2c(ncn2COC(CO)CO)c(=O)[nH]1	13.6% [at 12.8 µM]	–

Compound	activity, negative = inhibition	Potency
NCCCCCC(=O)O	4.13% [at 12.8 µM]	–
CC12CC3CC(C)(C1)CC(N)(C3)C2	-18.5%	–
Cc1cc(C(C)(C)C)c(O)c(C)c1CC1=NCCN1	-26.8%	–
Nc1nnc(-c2cccc(Cl)c2Cl)c(N)n1	-2.07%	–
CCOC(=O)c1ncn2c1CN(C)C(=O)c1cc(F)ccc1-2	4.87%	–
CN(C)c1nc(N(C)C)nc(N(C)C)n1	0.339% [at 12.8 µM]	–
NS(=O)(=O)c1cc2c(cc1Cl)NCNS2(=O)=O	-2.99%	–
CN1CCN2c3ccccc3Cc3ccccc3C2C1 (configuration not stated)	25.9%	–
Cc1cn([C@H]2C[C@H](N=[N+]=[N-])[C@@H](CO)O2)c(=O)[nH]c1=O	-2.95%	–
CN(C)C(=N)N=C(N)N	1.89% [at 12.8 µM]	–
CC[N+](CC)(CC)CCOc1cccc(OCC[N+](CC)(CC)CC)c1OCC[N+](CC)(CC)CC	12.5%	–
Cc1ccc(C(=O)Nc2ccc(S(=O)(=O)O)c3cc(S(=O)(=O)O)cc(S(=O)(=O)O)c23)cc1NC(=O)c1cccc(NC(=O)Nc2cccc(C(=O)Nc3cc(C(=O)Nc4ccc(S(=O)(=O)O)c5cc(S(=O)(=O)O)cc(S(=O)(=O)O)c45)ccc3C)c2)c1	-4.99%	–
NC(=O)NO	-1.91%	–
CN1C(C(=O)Nc2ccccn2)=C(O)c2ccccc2S1(=O)=O	2.21% [at 12.8 µM]	–
COc1cc2c(c(OC)c1OC)-c1ccc(OC)c(=O)cc1[C@@H](NC(C)=O)CC2	0.174%	–
Cc1cn([C@H]2C=C[C@@H](CO)O2)c(=O)[nH]c1=O	10.6%	–
CS(=O)(=O)CCNCc1ccc(-c2ccc3ncnc(Nc4ccc(OCc5cccc(F)c5)c(Cl)c4)c3c2)o1	-13%	–
CCCNCC(O)COc1ccccc1C(=O)CCc1ccccc1 (configuration not stated)	–	3550 nM (active)
CC(=O)OCC(CCn1cnc2cnc(N)nc21)COC(C)=O	-2.48%	–

Test system: N140
Test: as above
Settings: P. falciparum in erythrocytes, SYBR Green DNA, 72 h; series mostly up to 28.7 µM; activity, negative = inhibition: at the top concentration
In short: as §1

Compound	activity, negative = inhibition	Potency
NCCS(=O)(=O)O	12.5%	–
CC(C)Cc1ccc(C(C)C(=O)O)cc1 (configuration not stated)	8.27%	–
CC(C)NCC(O)c1ccc(O)c(O)c1 (configuration not stated)	13%	–
NC(=O)OCC(COC(N)=O)c1ccccc1	10.3%	–
N[C@@H](Cc1c[nH]c2ccc(O)cc12)C(=O)O	13%	–
Cc1cnc(C(=O)NCCc2ccc(S(=O)(=O)NC(=O)NC3CCCCC3)cc2)cn1	10.7%	–
CCOC(=O)C(C)(C)Oc1ccc(Cl)cc1	4.37%	–
CS(=O)(=O)Nc1ccc([N+](=O)[O-])cc1Oc1ccccc1	8.73% [at 12.8 µM]	–
CC(C)(C)C(=O)Oc1ccc(S(=O)(=O)Nc2ccccc2C(=O)NCC(=O)O)cc1	9.25%	–
C[C@](N)(Cc1ccc(O)c(O)c1)C(=O)O	2.48%	–
Clc1ccc2nsnc2c1NC1=NCCN1	-10%	–
Cn1cnc2c1c(=O)[nH]c(=O)n2C	-0.84%	–
CC(C)C(=O)Nc1ccc([N+](=O)[O-])c(C(F)(F)F)c1	3.1%	–
COc1ccccc1OCC(O)CN1CCN(CC(=O)Nc2c(C)cccc2C)CC1 (configuration not stated)	5.59%	–
COc1ccc2[nH]cc(CCNC(C)=O)c2c1	5.04%	–
Cn1c(=O)c2c(ncn2C)n(C)c1=O	14.3%	–
COC(=O)Nc1nc2ccc(C(=O)c3cccs3)cc2[nH]1	2.15%	–
Clc1ccccc1C(c1ccccc1)(c1ccccc1)n1ccnc1	–	224 nM (active)
Nc1nc2c(ncn2COC(CO)CO)c(=O)[nH]1	1.54% [at 12.8 µM]	–

Compound	activity, negative = inhibition	Potency
NCCCCCC(=O)O	17.3% [at 12.8 µM]	–
CC12CC3CC(C)(C1)CC(N)(C3)C2	5.42%	–
Cc1cc(C(C)(C)C)c(O)c(C)c1CC1=NCCN1	-8.84%	–
Nc1nnc(-c2cccc(Cl)c2Cl)c(N)n1	11.3%	–
CCOC(=O)c1ncn2c1CN(C)C(=O)c1cc(F)ccc1-2	21.3%	–
CN(C)c1nc(N(C)C)nc(N(C)C)n1	11.9% [at 12.8 µM]	–
NS(=O)(=O)c1cc2c(cc1Cl)NCNS2(=O)=O	6.67%	–
CN1CCN2c3ccccc3Cc3ccccc3C2C1 (configuration not stated)	12.6%	–
Cc1cn([C@H]2C[C@H](N=[N+]=[N-])[C@@H](CO)O2)c(=O)[nH]c1=O	5.5%	–
CN(C)C(=N)N=C(N)N	7.11% [at 12.8 µM]	–
CC[N+](CC)(CC)CCOc1cccc(OCC[N+](CC)(CC)CC)c1OCC[N+](CC)(CC)CC	-18.4%	–
Cc1ccc(C(=O)Nc2ccc(S(=O)(=O)O)c3cc(S(=O)(=O)O)cc(S(=O)(=O)O)c23)cc1NC(=O)c1cccc(NC(=O)Nc2cccc(C(=O)Nc3cc(C(=O)Nc4ccc(S(=O)(=O)O)c5cc(S(=O)(=O)O)cc(S(=O)(=O)O)c45)ccc3C)c2)c1	0.786%	–
NC(=O)NO	9.34%	–
CN1C(C(=O)Nc2ccccn2)=C(O)c2ccccc2S1(=O)=O	17.5% [at 12.8 µM]	–
COc1cc2c(c(OC)c1OC)-c1ccc(OC)c(=O)cc1[C@@H](NC(C)=O)CC2	1.41%	–
Cc1cn([C@H]2C=C[C@@H](CO)O2)c(=O)[nH]c1=O	11%	–
CS(=O)(=O)CCNCc1ccc(-c2ccc3ncnc(Nc4ccc(OCc5cccc(F)c5)c(Cl)c4)c3c2)o1	2.11%	–
CCCNCC(O)COc1ccccc1C(=O)CCc1ccccc1 (configuration not stated)	–	355 nM (active)
CC(=O)OCC(CCn1cnc2cnc(N)nc21)COC(C)=O	-0.113%	–
